Screen size: about 320,000 compounds; about 7,600 (2.4%) were called active. Inconclusive results (about 3%) are left out. Calls come from the whole dose curve; as a rule, active = well fitted activation curve with a large enough effect; inconclusive = small, poorly fitted or top-dose-only effect; inactive = no such curve, though single readings can be large or run the other way. The list comes from a sample in which actives are over-represented; it also holds similar structures and randomly drawn compounds. A call without a number means that no potency is given here.
Potency is the fitted concentration of half-maximal effect.

This test can be described thus: qHTS Assay for NPC1 Promoter Activators.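 For activation: reporter is driven by a mutant NPC1 promoter.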 Note: nearly all actives have a fitted effect of over 60% in size. The following applies: Huh7 NPC1 promoter luciferase reporter, 24 h; series mostly up to 9.22 µM. An outline of the steps: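 Compounds in DMSO were transferred onto Huh7 NPC1-luciferase reporter cells pre-incubated 2 h; after 24 h at 37 °C, Amplite reagent was dispensed and luminescence recorded 10 min later.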
(In qHTS, concentration-response curves come from the screen itself.)
Consider `O=C(NC1=NCCS1)[C@H](Cc1ccccc1)N1C(=O)c2ccccc2C1=O`, for which the Potency result was “inactive”.

For the compound `O=[N+]([O-])c1ccc(NC(=S)N2CCN(c3ccccn3)CC2)cc1`, the Potency result is “inactive”.

For the compound `N#Cc1nc(Cc2cccc3ccccc23)oc1NCc1ccc2c(c1)OCO2`, the Potency entry is “inactive”. Turning to `O=C(Nc1ccccc1)c1ccc2c(c1)OCCCO2`, the Potency was 501 nM (active). For `S=C(c1ccc(-c2ccccc2)o1)N1CCCCC1`, the Potency was 2240 nM (active). The same measure for `O=C(CCCc1ccccc1)NCc1ccccc1`: “inactive”; for `CC(=O)Nc1ccc(S(=O)(=O)Nc2cccc(NC(=O)C(C)(C)C)c2)cc1`: “inactive”; for `CC(=O)Nc1ccc(NC(=O)CCN2C(=O)C3CC=CCC3C2=O)cc1` (stereo unspecified): “inactive”. The same measure for `CCOc1ncccc1C(=O)OCC(=O)Nc1cccc(S(=O)(=O)N2CCCCCC2)c1`: “inactive”; for `CCC(=O)N(CCc1ccccc1)Cc1cc2cc(C)ccc2[nH]c1=O`: “inactive”. Regarding `O=C(Nc1ccccc1F)c1ccc2c(c1)OCO2`, the Potency is 3980 nM (active). The same measure for `O=C(Nc1cccc2ccccc12)c1onc2c1CCCC2`: “inactive”; for `O=C(Nc1ccccc1)Nc1nc2ccccc2s1`: 2820 nM (active). For `CC(C)(C)OC(=O)NCCCCCNC(=O)c1nc[nH]c1C(=O)NCc1ccccc1` the value was “inactive”.

In the case of `CC(=O)c1ccc(N2CCN(C(=O)c3ccc(Cl)c(S(=O)(=O)NC4CC4)c3)CC2)c(F)c1`, the Potency result is “inactive”. The same measure for `C/C(=N\O)C1(C)N(O)C(C)(C)C(c2ccc(Br)cc2)=[N+]1[O-]` (stereo unspecified): “inactive”; for `Cc1ccc(OCC(=O)N2CCN(S(=O)(=O)c3ccc(Cl)s3)CC2)cc1C`: “inactive”. The same measure for `CC1CCN(C(=O)COC(=O)c2cc(=O)[nH]c3ccccc23)CC1`: 3550 nM (active); for `COc1ccc(-n2c(-c3ccc(OC)c(OC)c3)n[nH]c2=S)cc1`: “inactive”; for `Cn1c(SCC(=O)Nc2ccc(N3CCOCC3)cc2)nnc1C(F)(F)F`: “inactive”. The same measure for `O=C(COC(=O)c1ccc(N2CCCC2=O)cc1)c1ccc(OC(F)F)cc1`: “inactive”; for `Cc1ccccc1NC(=S)NNC(=O)c1cccc(Br)c1`: “inactive”.

For the compound `CN1CCN(c2ccc(NC(=O)c3ccc4c(c3)OCCO4)cc2Cl)CC1`, the Potency is 3550 nM (active). Consider `COc1cc(Cl)ccc1OCc1cc(C(=O)N2CC[C@@H]3CCCC[C@H]3C2)no1`, for which the Potency entry was “inactive”.

Consider `O=C(Nc1cccc(S(=O)(=O)N2CCCCC2)c1)c1ccc2c(c1)OCO2`, for which the Potency result is “inactive”.

Regarding `CC(C)(C)C(=O)Nc1ccc(-c2cn3cccnc3n2)cc1`, the Potency is 3160 nM (active). The same measure for `CN(CC(=O)NCc1ccc2c(c1)OCO2)CC(=O)Nc1ccc(F)c(F)c1F`: “inactive”; for `CCN(c1cccc(C)c1)S(=O)(=O)c1ccc(-c2coc(C)n2)cc1`: “inactive”; for `CC(NC(=O)CN(C)S(=O)(=O)c1ccc(F)cc1)C1CC2CCC1C2` (stereo unspecified): “inactive”. As to `CCN(CC(=O)NCCc1ccccc1)S(=O)(=O)c1ccc(C)cc1`, the Potency result was “inactive”. As to `O=C(CSc1nnc2ccccn12)c1ccccc1`, the Potency was 3550 nM (active). As to `COc1ccccc1C(=O)NCCC(=O)NC1=NCCS1`, the Potency result is “inactive”.

As for `CCOc1ccc(C(=O)CCC(=O)NC2=NCCS2)cc1`, the Potency result is “inactive”. Take `CCN(CC)c1ccc(/C=N/NC(=O)CNC(=O)c2cccs2)cc1`: the Potency entry was “inactive”. As to `O=C(Nc1ccc(Cl)cc1)Nc1nnc(/C=C/c2ccccc2)s1`, the Potency entry is “inactive”. In the case of `Cc1cccc(NC(=O)Nc2ccc(OCc3ccccc3)cc2)n1`, the Potency result was “inactive”.

The values above are taken from PubChem BioAssay AID485313 (National Center for Advancing Translational Sciences (NCATS), 2010).
